BCR signal inh: qHTS Assay to Find Inhibitors of Chronic Active B-Cell Receptor Signaling | Potency, µM (titrated, usually from 46.1 µM), actives largely listed as inhibitors | 0.05% of 340,000 active | ABC-DLBCL IkBa-CBG/CBR reporter, luminescence ratio, 4 h; active = well fitted inhibition curve with a large enough effect in the signal ratio, with a control signal flat, not every such curve was filed as active; inconclusive = small, poorly fitted or top-dose-only effect, or effect the other way, or a change in a side signal; the % refers to the signal ratio
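Cell line TMD8 (human ABC DLBCL), stably expressing tet-inducible CBG68-IkBa fusion and CBR; IMDM/0.5% FBS; cpd up to 46 uM; dox induction, 4 h, 37C/5% CO2; dual luminescence; green/red ratio; MG132 control.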
a7 integrin act: qHTS for Activators of Integrin-Mediated Alleviation for Muscular Dystrophy; Potency, µM (series often up to 38.3 µM), actives largely listed as activators; 0.064% of 350,000 active; alpha7betagal myoblasts, beta-gal FDG fluorescence, 48 h; AID 624291, 2012; also: nearly all actives have a fitted effect of over 60% in size
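alpha7betagal+/- myoblasts (passage 13, 250/well) treated 48 h at 37C with compounds at 1:260 dilution of DMSO stock. Lysed, then beta-galactosidase activity read as FDG fluorescence (ex 480/em 540) after 30 min, with pre-read for autofluorescence.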
IL-2 act: qHTS of IL-2 Activators. IL-2 activation reporter assay, cell-based qHTS; stimulated with anti-CD3/CD4/CD28 beads; in transgenic mouse T cells. activation, % (series mostly up to about 46 µM). 0.065% of 360,000 active; in the data active = activation above about 50%; inconclusive = mostly about 30% to 49%
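Unstimulated transgenic mouse T cells, 750 per well, received compound and, after 60 minutes, anti-CD3/anti-CD4 bead plus anti-CD28 stimulation. EGFP and DsRed were quantified after 18 hours.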
BRCA1 expr act: qHTS Assay to Identify Small Molecule Activators of BRCA1 Expression; MCF7-BRCA1-FFLuc reporter, luminescence, 48 h; response scale: scaled: vehicle 0%, 10 µM genistein 100%; Potency, µM (series often up to 46.1 µM), actives largely listed as activators; 1.1% of 380,000 active; also: nearly all actives have a fitted effect of over 80% in size
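MCF7 cells carrying a BRCA1-firefly luciferase reporter (2000 cells/well, phenol-red free MEM) were attached for 2 h at 37 °C, then given compounds for 48 h. Luminescence was read 15 min after luciferase reagent; activity normalized to genistein (10 microM) and DMSO.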
N370S GC mod: qHTS Assay for Inhibitors and Activators of N370S glucocerebrosidase as a Potential Chaperone Treatment of Gaucher Disease. 0.092% of 330,000 active. Potency, µM (top dose mostly 59.4 µM), most hits filed as inhibitors. Lysosomal acid glucosylceramidase (Homo sapiens), P04062. N370S GC spleen homogenate, 4MU-glucoside fluorescence
Nrf2 ARE act: qHTS of Nrf2 Activators; AREc32 ARE-luciferase reporter (MCF7-derived line), luminescence, 24 h; Potency, µM (top dose mostly 46.1 µM), most hits filed as activators; 0.31% of 410,000 active; also: nearly all actives have a fitted effect of over 65% in size
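Steps: seed AREc32_Fluc cells (1000/well, 5% FBS OPTI-MEM); incubate overnight at 37 deg C; add 23 nL compound; incubate 24 hr; add Steady-Glo; hold 30 min RT; read luminescence.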
Hits are given with their value; . = inactive; ? = inconclusive; / = no result shown; [ ] = another dose, or the depositor's remark. The list is not random: actives were taken first. Their share in the collection is about 1.4%. Unless noted, calls follow the shape of the dose curve; as a rule, active = well fitted curve in the direction sought with a large enough effect; inconclusive = small, poorly fitted or top-dose-only effect, or another doubt; inactive = no such curve, though single readings can be large; an effect the other way counts as inactive or inconclusive.

SMILES	BCR signal inh	a7 integrin act	IL-2 act	BRCA1 expr act	N370S GC mod	Nrf2 ARE act
CCc1nnc(NC(=O)c2ccc(NC(=O)C(C)C)cc2)s1	.	.	.	11µM	.	.
C=C1NN(Cc2ccccc2)C(=O)N1c1ccc(OCc2ccccc2)cc1	/	/	/	.	/	/
Cc1cc(/C=C2\NC(=S)N(C)C2=O)ccc1N1CCCC1	.	.	.	5.01µM	.	.
CNc1cccc(-c2cccc(O)c2)n1	/	/	.	10µM	/	.[9.22 µM]
CCN(CC)S(=O)(=O)c1ccc(C(=O)NNC2=NS(=O)(=O)c3ccccc32)cc1	.	.	.	.	.	.
N#Cc1cccn1-c1nccc(-c2cccs2)n1	.	.	.	.	.	4.47µM
CCOC(=O)C(C)Sc1ccc2nnc(-c3ccc(OCC)cc3)n2n1 (centres undefined)	/	/	/	.	/	/
Cc1cccc(NC(=O)C2CCN(C(=O)c3ccc(Cl)cc3)CC2)n1	.	.	.	.	.	.
N#Cc1c(N2CCOCC2)nsc1-c1ccc(C(F)(F)F)cc1	?	.	.	5.01µM	.	.
O=C(Nc1ccc2c(c1)OCO2)c1ccc2sc([C@@H]3O[C@H](CO)[C@@H](O)[C@H]3O)nc2c1	/	/	.	3.2µM	/	.
C[C@H](NS(=O)(=O)c1c(Cl)cccc1Cl)C(=O)NNC(=O)COc1ccccc1F	?	.	.	.	/	.
O=C(NCCc1ccccc1)Nc1ccc(Cl)cc1	?	.	.	5µM	.	.
Cc1cc(NC(=O)/C(C#N)=C/c2ccc(-c3ccc(SC(F)F)cc3)o2)n(-c2ccccc2)n1	?	.	100	.	.	.
CC1CCN(C(=O)c2ccc(NS(=O)(=O)c3ccc4[nH]c(=O)[nH]c4c3)cc2)CC1	.	.	.	.	.	.
CC(=O)Nc1ccc2c(c1)C(=O)c1ccccc1C2=O	.	.	.	?	.	.
Cc1cc(NC(=O)/C(C#N)=C/c2ccc(-c3cccc(C(F)(F)F)c3)o2)n(-c2ccccc2)n1	.	.	.	.	.	.[9.22 µM]
Cc1cc(C)c2c(N)c(C(=O)NNC(=O)c3ccccc3)sc2n1	?	.	.	8.91µM	.	.
CNC(=O)[C@H](C)/C=C/C(NC(=O)OCc1ccccc1)c1ccc(C(=O)OC)cc1 (some centres undefined)	/	/	/	/	.	/
C=CCn1c(NCc2ccc(OC)cc2O)nc2ccccc21	.	.	.	13µM	.	.
Cn1cccc1C(=O)NCCc1ccccc1	?	.	.	.	.	.
CC(=O)c1cc(NC(=O)c2ccccc2)c(=O)oc1C	.	.	.	.	.	12.6µM
Cc1ccc(NC(=O)CSc2nccn2Cc2ccco2)cc1	.	.	.	10µM	.	.
O=C(NCc1cccc(CNC(=O)C(=O)NCC2CCCO2)c1)C(=O)NCC1CCCO1 (centres undefined)	.	.	.	.	.	.
CCN(CC)c1ccc(/C=C(/C#N)C(=O)NCc2ccccc2)o1	?	.	.	10µM	.	.
O=C(CSc1nnc(-c2cccc(Br)c2)o1)N1CCNC1=O	.	.	.	10µM	/	?
SMILES	BCR signal inh	a7 integrin act	IL-2 act	BRCA1 expr act	N370S GC mod	Nrf2 ARE act
O=C(C[n+]1ccncc1)c1ccc2ccccc2c1	/	/	/	.	/	/
Cc1ccnc(NC(=O)CCCc2ccccc2)c1	.	.	.	11.2µM	.	.
CN(C)CCCNC(=O)/C(=N\O)c1ccccc1	?	.	.	.	.	.
CCOC(=O)C1=C(c2ccccc2)NC(N)=NC1c1ccc(OCc2ccc(Cl)cc2)c(OC)c1 (centres undefined)	.	.	.	.	22µM	.
CC1(C)CCc2cc(S(=O)(=O)N3CCN(S(=O)(=O)c4c(F)cccc4F)CC3)ccc2O1	.	/	.	7.9µM	/	.
N#Cc1nc(-c2ccc(OCc3ccccc3Cl)cc2)oc1N1CCCCCC1	/	/	/	.	/	/
Cc1ccc2cc(CN(CC(C)C)S(=O)(=O)c3cccc4nonc34)c(=O)[nH]c2c1	.	.	65.1	.	.	.
Cn1c(-c2ccc(CN3CCCCC3)o2)nc2ccccc21	.	.	.	3.2µM	.	.
NCCCNc1ccc(Br)cn1	/	/	/	.	/	/

Source: PubChem
